{"source": "PubChem BioAssay AID588473", "about": "(Sanford-Burnham Center for Chemical Genomics, 2011)", "note": "The whole screen tested about 350,000 compounds, of which about 1,600 (0.46%) were called active. The sample holds actives, similar compounds and a random draw of the others, so the mix is not that of the screen. Unmarked numbers belong to inactive results.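 How the source made its calls: active means activation of at least 50%, plus an integration ratio under a set limit after plate pattern correction; inactive means the rest.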", "data": [{"system": "CRF-binding protein / CRF receptor 2 complex (human)", "test": "activators of CRF-R2 with CRF-BP – cell-based, HEK293, calcium dye fluorescence, uHTS, primary screen (AID 588473);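 further: plate controls were neutral control wells without compound for no effect and CRF at EC100 for full effect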", "conditions": "calcium dye fluorescence (FLIPR), at 13.2 µM, hits give high values", "values": [{"smiles": "Cc1nc2ccccn2c1P(=S)(N1CCCCC1)N1CCCCC1", "activation": "63.2% (active)"}, {"smiles": "COc1ccc(C2NCc3ccc4c(c3-n3cccc32)OCO4)cc1OC", "note": "(stereo not given)", "activation": "-1.07%"}, {"smiles": "CCOP(=S)(OCC)C(O)CCCCCn1c(=O)c(F)cn(C2CCCO2)c1=O", "note": "(stereo not given)", "activation": "-3.57%"}, {"smiles": "COC(=O)C1=C(c2ccc(C(C)=O)cc2)C[C@@H]2CC[C@H]1N2C(=O)NCCNC(C)=O", "activation": "-2% [percent of saturating CRF peptide response]"}, {"smiles": "COc1cccc(N2C(=O)NC(=O)/C(=C\\c3ccc([N+](=O)[O-])s3)C2=O)c1", "activation": "4.02%"}, {"smiles": "O=C(c1cc(S(=O)(=O)N2CCOCC2)ccc1F)N1CCC2(CC1)OCCO2", "activation": "2.62%"}, {"smiles": "COc1cccc(N2C(=O)NC(=O)/C(=C\\c3cn(C)c4ccccc34)C2=O)c1", "activation": "113% (active)"}, {"smiles": "CCCCC(=O)N/N=C/c1c(O)n(CC)c(=S)n(CC)c1=O", "activation": "89% (active)"}, {"smiles": "CN1CCN(Cc2ccc(OC(F)(F)F)cc2)CC1", "activation": "-0.02%"}, {"smiles": "Cn1c(O)c(C=NCCCC(=O)O)c(=O)n(C)c1=O", "activation": "3.61%"}, {"smiles": "CCCCC(=O)N/N=C/c1c(O)n(CCC2=CCCCC2)c(=O)[nH]c1=O", "activation": "0.08%"}, {"smiles": "COc1ccc(N2C(=O)/C(=C/c3ccco3)C(=O)NC2=S)cc1", "activation": "4.87%"}, {"smiles": "CCCCCn1c(=O)c(C(=O)NCc2ccccc2)c(O)c2ccccc21", "activation": "4.58%"}, {"smiles": "COC(=O)N(c1ccc(OC)cc1)P1(=S)OCCC(C)O1", "note": "(stereo not given)", "activation": "-2.1%"}, {"smiles": "c1ccc(C(CN2CCCCC2)c2ccccc2)cc1", "activation": "-0.78% [percent of saturating CRF peptide response]"}]}]}
